Drawing on PubChem BioAssay (NCATS), this text covers Potency for 40 compounds.

Results filed as inconclusive are left out. A call without a number means that no potency is given here. Active and inactive are the calls of the source. Calls follow the shape of the dose curve; as a rule, active = well fitted inhibition curve with a large enough effect; inconclusive = small, poorly fitted or top-dose-only effect; inactive = flat fitted curve, though single readings scatter.

In this test the target is Calcium and integrin-binding protein 1 (Homo sapiens) (UniProt Q99828). Briefly: Primary qHTS for Identification of Calcium Integrin Binding Protein 1 (CIB1) Competitor (AID 1508620). Also: top concentration of the series differs between compounds. As to conditions: CIB1-GST / FITC-alphaIIb peptide fluorescence polarization; series mostly up to 114 µM. The essentials: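 Fluorescence polarization competition: GST-tagged CIB1 (1 uM final) preincubated with compound 15 min at room temperature, then FITC-labelled alphaIIb peptide (100 nM final) added. After 15 min at room temperature, polarization read at Ex 480/Em 540.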
Chain of Calcium and integrin-binding protein 1 (Homo sapiens) (Q99828 whole entry, looked up): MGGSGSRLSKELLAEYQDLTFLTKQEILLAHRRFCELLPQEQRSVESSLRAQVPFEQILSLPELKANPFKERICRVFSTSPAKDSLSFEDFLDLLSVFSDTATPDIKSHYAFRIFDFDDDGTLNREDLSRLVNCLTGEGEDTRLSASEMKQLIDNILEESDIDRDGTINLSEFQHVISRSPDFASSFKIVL
For orientation: In qHTS, concentration-response curves come from the screen itself.
Turning to `FC(F)(F)c1ccccc1-c1nc(NCc2ccc(-c3cccnc3)cc2)c2sccc2n1`, the Potency entry is “inactive”.

Turning to `COc1ccc(C2Nc3ccccc3C(=O)N2Cc2ccccn2)cc1COc1ccc(NC(C)=O)cc1` (stereo not given), the Potency result is “inactive”.

Consider `COc1ccc(C(=O)Nc2ccc(-c3nc4ccccc4[nH]3)cc2)cc1C(F)(F)F`, for which the Potency entry was “inactive”.

Consider `CC(=O)N1CCN(c2ccc(NCc3ccccc3)cc2)CC1`, for which the Potency result was “inactive”.

Regarding `O=C(/C=C/c1cccnc1)Nc1cccc([S+](=O)([O-])Nc2ccccc2F)c1`, the Potency result was “inactive”.

Take `Cc1cc2c(s1)c1cnn(Cc3ccc4ccccc4c3)c(=O)c1n2C`: the Potency entry is “inactive”.

As to `Cc1cc2c(s1)c1cnn(Cc3cc(F)ccc3F)c(=O)c1n2C`, the Potency result was “inactive”.

Turning to `CCOC(=O)CCCC(=O)Nc1ncnc2c1C(c1ccccc1)c1c(ccc3ccccc13)O2` (stereo not given), the Potency entry was “inactive”.

For `Cc1cnc(-c2ccccc2C(C)C)nc1NCC1CCN(C)CC1`, the Potency entry is “inactive”.

Consider `Oc1ccc(CNc2ccccc2Cl)c2cccnc12`, for which the Potency result is “inactive”.

`CSc1ccc(-c2cncc(NC(=O)c3cccs3)c2)cc1`: the Potency entry is “inactive”.

`CCOc1ccc(CCNC(=O)c2cc3sccc3[nH]2)cc1OCC`: the Potency result was “inactive”.

As for `O=C(OCC#CCSc1nnc(-c2cccc3ccccc23)o1)c1ccc(F)cc1`, the Potency result is “inactive”.

Take `COc1ccc(Cl)cc1S(=O)(=O)N1CCN(S(=O)(=O)c2ccc3c(c2)OCCO3)CC1`: the Potency result was “inactive”.

With `O=C1CCCC2=C1C(c1ccc(Cl)cc1)N=C(Nc1nc3ccccc3o1)N2` (stereo not given), the Potency entry was “inactive”.

In the case of `COc1ccc(C2c3ccc(OCc4ccccc4)cc3Oc3ncn(CCN4CCOCC4)c(=N)c32)cc1OC` (stereo not given), the Potency entry is “inactive”.

Consider `COc1ccc(C2NC(=O)c3ccccc3N2)cc1COc1c(C)cc(NC(C)=O)cc1C` (stereo not given), for which the Potency result was “inactive”.

On to `O=C(Nc1ccc2ccccc2c1)Nc1nnc(C2CCCCC2)s1`, for which the Potency entry is “inactive”.

Consider `Cc1cc2c(s1)c1cnn(Cc3ccc(C(C)C)cc3)c(=O)c1n2C`, for which the Potency result is “inactive”.

As for `COc1ccc(C2Nc3ccccc3C(=O)N2Cc2ccccc2)cc1OCc1ccc(NC(C)=O)cc1` (stereo not given), the Potency entry is “inactive”.

Take `CN1CCN(c2cccc(Nc3nn4c(=O)c5ccc(F)cc5nc4s3)c2)CC1`: the Potency entry was “inactive”.

As to `Cc1cc(N[S+](=O)([O-])c2ccc(NC(=O)Cc3ccc(F)c(F)c3)cc2)no1`, the Potency entry is “inactive”.

In the case of `CN(C)CCNc1ncnc2ccc(-c3ccc4c(c3)OCO4)cc12`, the Potency entry is “inactive”.

Take `O=S(=O)(c1ccc2c(c1)OCCO2)N1CCN(S(=O)(=O)c2ccccc2F)CC1`: the Potency result was “inactive”.

As for `N#Cc1c(-c2cccc(O)c2)no[n+]1[O-]`, the Potency entry is “inactive”.

In the case of `O=c1[nH]c2ccc(S(=O)(=O)N3CCN(S(=O)(=O)c4c(F)cccc4F)CC3)cc2[nH]c1=O`, the Potency entry was “inactive”.

For the compound `COc1ccc(Nc2nc(C#N)nc(NC3CCCC3)n2)cc1`, the Potency result is “inactive”.

In the case of `COc1ccc(-c2nnc3n2N=C(c2ccccc2OC)CS3)c(OC)c1`, the Potency result was “inactive”.

Take `Cc1cc(NC(=O)Nc2cccc(-c3ccncc3)n2)ccc1Cl`: the Potency result was “inactive”.

For the compound `Nc1ccc(S(=O)(=O)Nc2cccc3cccnc23)cc1`, the Potency result is “inactive”.

For `O=C1c2ccccc2NC(c2ccc(-c3cccc(Cl)c3)o2)N1O` (stereo not given), the Potency entry was “inactive”.

Consider `CN1CCOc2cc(S(=O)(=O)N3CCN(S(=O)(=O)c4c(F)cccc4F)CC3)cnc21`, for which the Potency result was “inactive”.

Consider `COc1ccc(C2NC(=O)c3ccccc3N2)cc1COc1ccc(NC(C)=O)cc1` (stereo not given), for which the Potency entry is “inactive”.

Take `Cc1cc(C)nc(NC(=S)N2CCN(C3=Nc4ccccc4Oc4ccccc43)CC2)c1`: the Potency result is “inactive”.

In the case of `Cn1nnnc1Sc1ncnc2scc(-c3cnc(N)nc3)c12`, the Potency entry is “inactive”.

Regarding `NC(=O)C1CCN(c2ncc(-c3cccc(N4CCOCC4)c3)s2)CC1`, the Potency result is “inactive”.

In the case of `NC(=O)C1CCN(c2nccc(-c3ccc4c(c3)OCCCO4)n2)CC1`, the Potency result was “inactive”.

`C#CCCC(=O)Nc1sc2c(c1-c1nc3ccccc3s1)CCNC2`: the Potency result is “inactive”.

For `Cc1noc(C)c1-c1cccc(-c2nn3c(=O)cc(N4CCNCC4)nc3s2)c1`, the Potency result is “inactive”.

`Cc1cc2c(s1)c1cnn(Cc3c(F)ccc(F)c3F)c(=O)c1n2C`: the Potency entry is “inactive”.
